Experimental findings from the supplement of paper PMC11172423 are described below.

This test relates to Madurella mycetomatis MM55. In words: growth relative to untreated control; higher = less inhibition, active = 20 or less. The following applies: 100 µM. The procedure, abridged: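 Compound at 100 or 25 µM was applied for 7 days at 37 °C to hyphal fragments of M. mycetomatis MM55 or F. senegalensis CBS197.79 in 96-well plates. Fragments were suspended in colourless RPMI 1640 with L-glutamine and MOPS at 68–72% transmission at 660 nm, and viability was read with MTS (2 h, 490 nm) or resazurin (600 nm). Growth is reported as blank-corrected metabolic activity relative to the blank-corrected untreated growth control.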
As for `Clc1ccc(Nc2nc3cnc(NC4CC4)nc3n2C2CCNCC2)cc1Cl`, the growth was 73% (inactive).

For the molecule `NC(=O)C(c1ccccc1)(c1ccccc1)[C@@H]1CCN(CCc2ccc3c(c2)CCO3)C1`, the growth is 79.1% (inactive).

With `Clc1cccc2cnsc12`, the growth was 68.5% (inactive).

As for `CC(C)Nc1ncc2nc(Nc3cc(C(F)(F)F)cc(C(F)(F)F)c3)n(C3CCNCC3)c2n1`, the growth was 64.5% (inactive).

For the molecule `CCOc1ccc(-c2nc(NC(=O)Cc3cccc(OC)c3)sc2C)cc1`, the growth is 83.1% (inactive).

As for `FC(F)(F)c1cc(Cl)cc(Nc2nc3cnc(NC4CCOCC4)nc3n2C2CCNCC2)c1`, the growth was 5.14% (active).

Regarding `CC(C)(C)Cn1c(N)nc2ccc(-c3[nH]c(C(C)(C)C)nc3-c3ccc(F)cc3)nc21`, the growth is 3.85% (active).

As for `Cc1cc2c(cc1Cl)N(C(=O)Nc1cc(F)cc(-c3cncnc3)c1)CC2`, the growth is 49.7% (inactive).

For the molecule `COc1ccc(Cl)cc1-c1nc(C(=O)NCCN2CCCCC2)c(C(C)C)s1`, the growth is 6.6% (active).

Turning to `FC(F)(F)c1cc(Cl)cc(Nc2nc3cnc(NC4CCC4)cc3[nH]2)c1`, the growth is 27% (inactive).

As to `O=C(NC1CCCc2c1[nH]c1ccc(Cl)cc21)c1ccccn1` (stereo unspecified), the growth was 9.39% (active).

As for `C[C@H](NC(=O)c1cc2ccc(F)cc2[nH]1)c1ccccc1`, the growth was 82.5% (inactive).

Consider `CC[C@H](C)[C@@H]1NC(=O)c2csc(n2)[C@H]([C@@H](C)CC)NC(=O)c2csc(n2)CNC(=O)c2nc1oc2C`, for which the growth is 44.8% (inactive).

With `CCCN1CCC=C(c2cc(-c3ccc(C)cc3)no2)C1`, the growth is 4.88% (active).

On to `Cc1cccnc1Nc1cn2cc(-c3ccnc(OC(C)C)n3)ccc2n1`, for which the growth is 6.2% (active).

For the molecule `O=C(Nc1cccc(-c2n[nH]c3ccc(-c4n[nH]c(C5CCCN5)n4)cc23)c1)C1CC1` (stereo unspecified), the growth was 36.4% (inactive).

For `CNCc1[cH-]ccc1CNc1ccnc2cc(Cl)ccc12.[Fe+2].c1cc[cH-]c1`, the growth was 2.49% (active).

Consider `OB(O)O`, for which the growth is 163% (inactive).

Consider `CC(C)(C)NCc1cc(Nc2ccnc3cc(Cl)ccc23)c2c(c1O)CCCC2`, for which the growth is 95.1% (inactive).

`O=c1[nH]ccc2nc(N[C@@H]3CCNC3)nc(Nc3ccc4c(c3)S(=O)(=O)CC4)c12`: the growth was 104% (inactive).

Consider `CC(C)(C)NC(=O)[C@@H]1CN(Cc2cccnc2)CCN1C[C@@H](O)C[C@@H](Cc1ccccc1)C(=O)N[C@H]1c2ccccc2C[C@H]1O`, for which the growth is 90.8% (inactive).

Regarding `Cn1cc(CN2CCc3c(c(C(=O)NCc4nccs4)nn3Cc3ccccc3)C2)c2ccccc21`, the growth was 32.5% (inactive).

Take `CN(C)CCOc1ccc(/C(=C(/CCCl)c2ccccc2)c2ccccc2)cc1`: the growth is 6.66% (active).

Regarding `O=C1CN(C(=O)CCC2CCCC2)C(c2ccc(F)cc2)c2cc(Cl)ccc2N1` (stereo unspecified), the growth is 94.9% (inactive).

Consider `Cc1nc2ccccn2c1C1(O)C(=O)Nc2c(Cl)cc(Cl)cc21` (stereo unspecified), for which the growth is 111% (inactive).

Consider `C[C@H](NC(=O)c1cc2cccc(F)c2[nH]1)c1ccccc1`, for which the growth is 6.74% (active).

With `O=C1NCN(c2ccccc2)C12CCN(CCCC(c1ccc(F)cc1)c1ccc(F)cc1)CC2`, the growth was 5.27% (active).

On to `CN(C)CCN1CCCN(c2ccnc3ccsc23)CC1`, for which the growth was 79.5% (inactive).

In the case of `O=C(NC1(CO)CCOCC1)c1cc2ccc(C(F)(F)F)cc2[nH]1`, the growth is 72.9% (inactive).

For the molecule `Cc1nn(-c2cccc(Cl)c2)c2c1C(C(=O)c1ccc3c(c1)OCO3)CC(=O)N2` (stereo unspecified), the growth was 88.3% (inactive).

On to `c1cc(-c2n[nH]c3ccc(-c4n[nH]c(C5CCCN5)n4)cc23)ccc1CNC1CC1` (stereo unspecified), for which the growth is 31.7% (inactive).

As to `C[C@]1(c2nc3c(C(N)=O)cccc3[nH]2)CCCN1`, the growth is 87.6% (inactive).

With `CNc1ccc2cc(NC(=O)c3ccc(C(F)(F)F)c(Cl)c3)ccc2n1`, the growth is 77.4% (inactive).

Regarding `CC(C)C[C@H](NC(=O)[C@@H](NC(=O)c1cccc(-c2ccccc2)n1)[C@@H](C)O)B(O)O`, the growth was 88.5% (inactive).

With `CCC1=C(c2ccc(C)cc2)S(=O)(=O)N=C1N1CCC(C(=O)NCCN2CCCCC2C)CC1` (stereo unspecified), the growth is 81.9% (inactive).

In the case of `CCc1nn2c(Nc3ccncc3)cc(C)nc2c1-c1ccccc1`, the growth is 75.7% (inactive).
